Where “and” joins values, the source holds several entries; their conditions need not be identical. Equal entries are not always repeated. About 79,000 compounds went through this panel and 15% of them were active in at least one assay; those are over-represented in the sample as a whole. No stated cut-off is given here; in the data, active means growth inhibition above about 70%; inactive means the rest.
Experiments:
[1] = NCI Yeast Anticancer Drug Screen. Data for the rad50 strain (AID 155);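 further: 0% = growth of vehicle-only cultures of the same strain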; settings: S. cerevisiae rad50 strain growth inhibition; at 50.0 µM; hits give high values
Outline: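 A DNA repair-deficient yeast mutant serves as the test organism; compound-induced growth inhibition is calculated against vehicle-treated cells.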

[2] = NCI Yeast Anticancer Drug Screen. Data for the mec2-1 strain (AID 157); settings: S. cerevisiae mec2-1 strain, at 50.0 µM, hits give high values
Outline: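 Growth inhibition is read against vehicle-treated controls after compound exposure of the mec2-1 yeast strain, which is defective in DNA damage repair or cell cycle control.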

[3] = NCI Yeast Anticancer Drug Screen. Data for the sgs1 mgt1 strain (AID 161);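 further: 0% = growth of cultures given vehicle only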; settings: S. cerevisiae sgs1 mgt1 strain, at 50.0 µM, hits give high values
Outline: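 Yeast cells carrying a defined DNA-repair defect were exposed to test compounds. Growth inhibition was measured relative to vehicle-treated controls.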

[4] = NCI Yeast Anticancer Drug Screen. Data for the cln2 rad14 strain (AID 165);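 further: 0% = growth equal to vehicle treated cultures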; settings: S. cerevisiae cln2 rad14 strain, at 50.0 µM, hits give high values
Outline: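 Growth inhibition, relative to vehicle-treated controls, is the read-out. The test organism is a yeast strain with defined genetic alterations, cln2 rad14.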

[5] = NCI Yeast Anticancer Drug Screen. Data for the bub3 strain (AID 167); settings: S. cerevisiae bub3 mutant strain, at 50.0 µM, hits give high values
Outline: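 Inhibition values come from growth of compound-treated mutant yeast normalised to vehicle-treated controls.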

[6] = NCI Yeast Anticancer Drug Screen. Data for the mlh1 rad18 strain (AID 175); settings: S. cerevisiae mlh1 rad18 strain growth inhibition; at 50.0 µM; hits give high values
Outline: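 Cells of a genetically altered yeast strain, deficient in DNA damage repair, were treated with compound. Their growth was then compared with that of vehicle-treated cultures to give inhibition.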

Measured: growth inhibition

O=C(Nc1ccc(N(CCCl)CCCl)cc1)Oc1ccc(C(=O)O)cc1
inactive: [1] 6.75% | [2] 6% | [3] 10.1% | [4] 9.3% | [5] 15.2% | [6] 20.5%

SCc1c(Cl)c(Cl)c(Cl)c(Cl)c1Cl.[Hg]
inactive: [1] -7.65% | [2] -24.9% | [3] -15.5% | [4] -64.8% | [5] 3.45% | [6] -28.1%

CCCCOc1ccc([As](=O)(O)O)cc1
inactive: [1] -17.4% | [2] -10.2% | [3] 4.3% | [4] -19.2% | [5] 16.1% | [6] 5.65%

CCCCCCCCCCCCCCCCOc1ccc(S(=O)(=O)F)cc1C(=O)Nc1ccc(S(=O)(=O)Nc2cccc3ccccc23)cc1
inactive: [1] 3.3% | [2] 1.9% | [3] -2.75% | [4] -3.05% | [5] -0.3% | [6] 5.35%

CC1OC(O[C@H]2C[C@@H](O)[C@]3(CO)[C@H]4[C@H](O)C[C@]5(C)[C@@H](C6=CC(=O)OC6)CC[C@]5(O)[C@@H]4CC[C@]3(O)C2)C(O)C(O)C1O (some centres undefined)
inactive: [1] -6.7% | [2] 1.15% | [3] 5.05% | [4] 20.9% | [5] -1.2% | [6] -47.5%

C[C@]12Cc3sc(N)nc3C[C@@H]1CC[C@@H]1[C@@H]2CC[C@@]2(C)[C@H]1CC[C@]2(C)O
inactive: [1] -21.5% | [2] -18.4% | [3] 11% | [4] -32% | [5] 25.6% | [6] -4.95%

CCNC(=O)C(C)Br (centres undefined)
inactive: [1] 19.4% | [2] 13.1% | [3] 23.5% | [4] -3.55% | [5] 6.5% | [6] 23.9%

CCC(CC)CNC(=O)C(C)Br (centres undefined)
inactive: [1] 2.05% | [2] 1.85% | [3] -1.95% | [4] 3.05% | [5] 7.2% | [6] -3.65%

NC(Cc1cnc[nH]1)C(=O)NC(Cc1cnc[nH]1)C(=O)O (centres undefined)
inactive: [1] -5.1% | [2] 9% | [3] -1.5% | [4] 10.6% | [5] 4.45% | [6] 7.6%

c1ccc(C(NC2=NCCO2)c2ccccc2)cc1
inactive: [1] -19% | [2] -33% | [3] -60.8% | [4] -21.5% | [5] -17.2% | [6] -45.8%

O=P(Oc1ccccc1)(Oc1ccccc1)C(O)C(Cl)(Cl)Cl (centres undefined)
inactive: [1] 7.55% | [2] -2.55% | [3] -0.3% | [4] 6.5% | [5] 4% | [6] 5.45%

C[N+](C)(C)CCNP(=O)(Oc1ccccc1)c1ccccc1 (centres undefined)
inactive: [1] 4.15% | [2] 5.55% | [3] -22.5% | [4] 1.35% | [5] -1.55% | [6] 21.6%

COc1cc2c(cc1OC)C13CCN4CC5=CCOC6CC(=O)N2C1C6C5CC43 (centres undefined)
inactive: [1] -13% and 7.35% | [2] -43.9% and -36.3% | [3] -20.9% | [4] 4% | [5] -8.6% | [6] -0.6% and -1.65%

C/C(=N\N(C)C)C(CN(C)C)C(c1ccccc1)c1c(O)c2ccccc2oc1=O (centres undefined)
inactive: [1] 16.8% | [2] -18.5% | [3] 13.8% | [4] 1.5% | [5] 37.8% | [6] 18.9%

C[C@]12CC[C@H](O)C[C@H]1CC[C@@H]1[C@@H]2CC[C@]2(C)[C@@H](C3=CC(=O)OC3)[C@@H](O)C[C@]12O
inactive: [1] -6.05% | [2] -15.8% | [3] 2.35% | [4] -16.8% | [5] -0.15% | [6] 8.1%

CCS(=O)(=O)CCN1C(=O)CN=C(c2ccccc2F)c2cc(Cl)ccc21
inactive: [1] 27.6% | [2] 6% | [3] 20.8% | [4] 12.4% | [5] -0.7% | [6] 16.4%

O=N[O-].O=N[O-].[Co].[NH2-].[NH2-].[NH2-].[NH2-]
inactive: [1] 0.1% | [2] -11.5% | [3] -3.5% | [4] -14.3% | [5] 2.15% | [6] 26.9%

CC(C)(C[N+](=O)[O-])C[N+](=O)[O-]
inactive: [1] -1.45% | [2] -34.1% | [3] 15.6% | [4] -19.1% | [5] -1.7% | [6] 10.9%

COc1ccccc1N
inactive: [1] -2.9% | [2] 1.25% | [3] 4.3% | [4] -8.05% | [5] -9.45% | [6] -17.4%

Reference: PubChem BioAssay (NCI)
